Pf apPOL block = Pf-apPOL DNA polymerase inhibition; Recombinant Pf-apPOL, molecular beacon fluorescence, 1.5 h; inhibition, % at 10 µM; 210,000 tested, 0.25% active
mHTT-CaM PPI inh = inhibitors of human mutant huntingtin-calmodulin interaction; 190,000 tested, 3.6% active; inhibition, % at 15 µM; P42858; AlphaScreen His-mHTT/GST-CaM binding, luminescence
Large screens that a line does not name were inactive; ! = repeats disagree. Sampled rows, rich in hits. Any-hit rate of the full collection: about 3.5%. No stated cut-off is given here; in the data, active means inhibition above about 50%; inactive means the rest.

COCCC1CCN(C(=O)CCc2ccccc2)CC1	none
O=C1CN(S(=O)(=O)c2ccc(Br)cc2)c2ccccc2N1	none
COc1cc2c(cc1OC)CN(Cc1c(F)cccc1Cl)CC2	none
COc1cccc(-n2nc(C(=O)N3CCN(c4cccc(Cl)c4)CC3)c3ccccc3c2=O)c1	mHTT-CaM PPI inh 61.0
CN(CCO)C12CC3CC(CC(O)(C3)C1)C2	none
O=C(O)CN(Cc1ccc(Cl)c(Cl)c1)S(=O)(=O)c1ccccc1	none
O=C1/C(=C/C=C/c2ccco2)CC/C1=C\C=C\c1ccco1	mHTT-CaM PPI inh 84
CCN1CCN(c2ncc3c(n2)CCN(Cc2cccc(F)c2F)C3)CC1	none
O=C(O)c1cnn2cccnc12	none
Cc1nnc2ccc(OCCNS(=O)(=O)c3ccccc3C(F)(F)F)nn12	none
O=S(=O)(c1ccc(F)cc1)N1CCCc2ccccc21	none
COc1ccccc1/C=C/CN1CCN(c2ccc([N+](=O)[O-])cc2)CC1	mHTT-CaM PPI inh 53
O=S(=O)(Cc1ccccc1)Nc1nc2ccccc2s1	none
CCCCOc1ccc(C(=O)Oc2cc(C)[nH]c(=O)c2[N+](=O)[O-])cc1	none
Cc1ccc(C2=NC3(CCN(C)CC3)NC(c3ccccc3O)C2)cc1 (stereo not given)	none
COc1ccc(C2c3c(-c4ccccc4)n[nH]c3C(=O)N2c2ccccc2)cc1 (stereo not given)	mHTT-CaM PPI inh 59.0
O=c1c(-c2ccccc2)coc2c3c(ccc12)OCN(C1CCS(=O)(=O)C1)C3 (stereo not given)	none
O=C(NCCCN1CCCC1)c1ccc(N2CCNC(c3ccccc3)C2)nc1 (stereo not given)	mHTT-CaM PPI inh 56
Cc1ccc(NC(=O)C2CCCN(S(=O)(=O)c3cccs3)C2)cn1 (stereo not given)	none
CN(C)c1ccc(NC(=O)c2ccncc2)cc1	mHTT-CaM PPI inh 70.4
COc1ccc(NS(=O)(=O)c2cccc(C(=O)Nc3ccc(C)cc3)c2)cc1	Pf apPOL block 95.2
CCOc1cccc(/C=C/c2ccc3cccc(O)c3n2)c1OC	none
N#CC1=C(N)Oc2cc(N)ccc2C1c1ccc(Cl)cc1 (stereo not given)	none
O=C1C(=Cc2cccnc2)Oc2c1ccc(O)c2CN1CCCCCC1	none
COc1cc(C2Nc3ccc([N+](=O)[O-])cc3C3C=CCC32)cc(OC)c1OC (stereo not given)	mHTT-CaM PPI inh 71.0
O=[N+]([O-])c1ccc(S(=O)(=O)NCCC2=CCCCC2)cc1	none
COc1ccc(Cl)cc1Nc1nc(-c2ccccn2)cs1	mHTT-CaM PPI inh 56.0
O=C(c1ccccc1Br)N1CCc2nc[nH]c2C1	none
COc1ccc(C2=N/C(=C\c3cccs3)C(=O)O2)cc1	none
Oc1ccc(-c2nc(-c3ccc(F)cc3)c(-c3ccncc3)[nH]2)cc1	none (no result: mHTT-CaM PPI inh)
O=C(Cc1cccs1)NCCOc1ccc(-c2ccccn2)nn1	mHTT-CaM PPI inh 100
COc1ccc(C(=O)/C=C/Nc2ccc(S(=O)(=O)Nc3nccnc3OC)cc2)cc1OC	none
N#CC1=C(N)Oc2cc(O)ccc2C1c1ccc(Cl)c(Cl)c1 (stereo not given)	mHTT-CaM PPI inh 100
Cc1occc1C(=O)Nc1ccc(I)cc1C(=O)O	mHTT-CaM PPI inh 59.8
CC(=O)N1CCC(n2c(C)nc(C(=O)NCCCN3CCOCC3)c2C)CC1	none
Cc1ccc(C(C)(c2ccc(N)cc2)c2ccc(N)cc2)cc1	mHTT-CaM PPI inh 68
Nc1ccc2c(c1)/C(=C/c1ccccc1)c1ccccc1-2	mHTT-CaM PPI inh 100
O=C(NCc1ccc2[nH]c3c(c2c1)CCCC3)C12CC3CC(CC(C3)C1)C2	mHTT-CaM PPI inh 98
CC1CCCCN1CC(O)COc1ccc(C23CC4CC(CC(C4)C2)C3)cc1 (stereo not given)	mHTT-CaM PPI inh 100
O=C1/C(=C\c2ccc(O)cc2)C(N2CCOCC2)=NN1c1ccc([N+](=O)[O-])cc1	mHTT-CaM PPI inh 84
Cc1cc(N2C(=O)c3ccc(Oc4ccc([N+](=O)[O-])cc4)cc3C2=O)no1	none
COc1cc2c(cc1OC)CN(Cc1ccccc1Cl)CC2	none
N/C(=N\N=C(/N)c1ccccn1)c1ccccn1	mHTT-CaM PPI inh active
CC(=O)Nc1ccc(N/C=C(\C#N)c2nc(-c3ccc([N+](=O)[O-])cc3)cs2)cc1	none
Cc1cc(O)cc2c1C(=O)C(=Cc1cc3ccccc3o1)O2	mHTT-CaM PPI inh 55
O=C1C(=Cc2ccc(Br)o2)C(=O)c2ccccc21	mHTT-CaM PPI inh 77
CC(C)C(=O)NC1CCc2[nH]c3ccc(Br)cc3c2C1 (stereo not given)	mHTT-CaM PPI inh 53
COc1ccc(N2CCN(c3ncnc4[nH]ncc34)CC2)cc1	none
Cc1ccc(F)cc1NC(=O)Cn1nc2c(cc1=O)CCCC2	none
O=[N+]([O-])c1cccc(S(=O)(=O)N2CCCC2)c1	none
Nc1ncnc(SC2=NCCS2)c1[N+](=O)[O-]	mHTT-CaM PPI inh 59.0
COc1ccc(C(=O)NC(Nc2ccc(Br)cc2)C(Cl)(Cl)Cl)cc1 (stereo not given)	none
COc1ccc(N2CCN(C(=O)C34CC5(C)CC(C)(CC(C)(C5)C3)C4)CC2)cc1	mHTT-CaM PPI inh 54
COc1cccc(-c2nc(C3CCN(C(=O)c4ccc(C(F)(F)F)cc4)CC3)no2)c1	mHTT-CaM PPI inh 86
Cc1ccccc1NC(=O)N1CCC(n2cnc3c(Cl)cccc3c2=O)CC1	none
CC(=O)N1CCc2sc(C(=O)N3CCN(c4ccccc4F)CC3)cc2C1	none
O=C(NC1CC1)C1CCN(S(=O)(=O)c2ccc3[nH]c4c(c3c2)CCCCC4)CC1	none
CC(=O)NC(c1ccc(Cl)cc1)c1cc(Cl)c2cccnc2c1O (stereo not given)	mHTT-CaM PPI inh 74
CCSc1ccccc1C(=O)Oc1coc(CSc2nccn2C)cc1=O	none
Oc1ccccc1-c1cc(-c2cccc(Br)c2)n[nH]1	mHTT-CaM PPI inh 96
O=C1CCCC2=C1C(c1ccco1)C1=C(N2)c2ccccc2C1=O (stereo not given)	none
O=S(=O)(Nc1cccc(F)c1)c1ccc(-c2ccccc2)cc1	mHTT-CaM PPI inh 78.8
CCc1ccccc1S(=O)(=O)N1CCCN(C2CCN(CC3CC3)C2=O)CC1 (stereo not given)	none
COc1ccc(OC)c(CCC(=O)O)c1	none
COc1ccccc1NC(=O)c1ccc(N2CCNC(c3ccccc3)C2)nc1 (stereo not given)	none
O=C1CN(C(=O)c2ccc(F)cc2)C(c2ccc(F)cc2)c2cc(F)ccc2N1 (stereo not given)	none
Cc1ccccc1/C=C1\C(=O)Nc2ccc(Cl)cc21	mHTT-CaM PPI inh 85.0
COc1ccccc1NCC(O)Cn1c(C)c(C)c2ccccc21 (stereo not given)	mHTT-CaM PPI inh 59
Cc1cccc(C(=O)N2CCN(c3ccc(Cl)cc3)C(=O)C2C)c1 (stereo not given)	none
O=C1c2cccnc2C(=O)N1c1cccc(C(F)(F)F)c1	none
COC(=O)c1cc(Nc2ccc(F)cc2)c2cc(F)ccc2n1	none
COc1ccc(C(=O)N2CCCC2)cc1OC	none
